# Records with an inconclusive call do not appear. Activity calls are given as the source filed them. How the source made its calls: active means hit-call score of the fitted dose curve at least 0.9, where 1 is the maximum; inconclusive means response in the unintended direction; inactive means score below 0.9.
# What was measured:
# [1] = target: guinea pig Bradykinin Receptor B2 (BK2), BDKRB2 (gene 100135486) (UniProt O70526); experiment: NVS_GPCR_gBK2: NovaScreen (NVS) G Protein-Coupled Receptor Assay for guinea pig Bradykinin Receptor B2 (BK2) (AID 2283292)
# Chain of guinea pig Bradykinin Receptor B2 (BK2), BDKRB2 (gene 100135486) (O70526 whole entry, looked up): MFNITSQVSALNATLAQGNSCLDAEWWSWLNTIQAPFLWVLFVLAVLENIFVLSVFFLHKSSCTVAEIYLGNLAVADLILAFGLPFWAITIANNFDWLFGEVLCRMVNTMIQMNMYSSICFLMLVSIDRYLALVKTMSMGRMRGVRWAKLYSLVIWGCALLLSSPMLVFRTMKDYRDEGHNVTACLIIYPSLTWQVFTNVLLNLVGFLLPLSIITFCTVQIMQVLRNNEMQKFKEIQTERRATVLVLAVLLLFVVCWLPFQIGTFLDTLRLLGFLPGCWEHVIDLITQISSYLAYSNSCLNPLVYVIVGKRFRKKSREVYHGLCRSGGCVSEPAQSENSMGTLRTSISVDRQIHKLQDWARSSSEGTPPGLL
# Summary of the method: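 Guinea pig ileum membrane preparation incubated 1 h with radioligand and test chemical; bound counts measured after filtration. Primary duplicate screening at 25 uM, then singleton concentration series with a 50 uM top dose; DMSO as baseline.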
# [2] = target: guinea pig Serotonin, 5-Hydroxytryptamine Receptor 4 (5HT4), HTR4 (gene 100135548) (UniProt O70528); experiment: NVS_GPCR_g5HT4: NovaScreen (NVS) G Protein-Coupled Receptor Assay for guinea pig Serotonin, 5-Hydroxytryptamine Receptor 4 (5HT4) (AID 2283294)
# Chain of guinea pig Serotonin, 5-Hydroxytryptamine Receptor 4 (5HT4), HTR4 (gene 100135548) (O70528 whole entry, looked up): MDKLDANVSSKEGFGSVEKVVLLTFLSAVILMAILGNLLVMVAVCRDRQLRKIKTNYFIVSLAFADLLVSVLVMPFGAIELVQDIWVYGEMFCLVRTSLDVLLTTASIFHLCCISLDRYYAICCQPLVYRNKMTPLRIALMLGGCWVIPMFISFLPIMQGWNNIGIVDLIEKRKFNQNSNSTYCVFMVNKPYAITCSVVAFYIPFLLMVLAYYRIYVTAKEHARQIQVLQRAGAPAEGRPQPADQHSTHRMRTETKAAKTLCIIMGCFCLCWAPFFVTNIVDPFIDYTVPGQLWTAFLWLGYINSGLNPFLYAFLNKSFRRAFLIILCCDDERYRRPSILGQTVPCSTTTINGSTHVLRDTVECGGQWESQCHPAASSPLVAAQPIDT
# Protocol: NVS_GPCR_g5HT4 is a biochemical, single-readout assay that uses extracted gene-proteins from Guinea pig striatal membranes in a tissue-based cell-free assay. Measurements were taken 1 hour after chemical dosing in a 48-well plate.NVS_GPCR_g5HT4 is one of one assay component(s) measured or calculated from the NVS_GPCR_g5HT4 assay. It is designed to make measurements of radioligand binding, a form of binding reporter, as detected with scintillation counting signals by Filter-based radiodetection technology.Data from the assay component NVS_GPCR_g5HT4 was analyzed into 1 assay endpoint. This assay endpoint, NVS_GPCR_g5HT4, was analyzed in the positive analysis fitting direction relative to DMSO as the negative control and baseline of activity. Using a type of binding reporter, loss-of-signal activity can be used to understand changes in the binding as they relate to the gene Htr4. Furthermore, this assay endpoint can be referred to as a primary readout, because the performed assay has only produced 1 assay endpoint. To generalize the intended target to other relatable targets, this assay endpoint is annotated to the gpcr intended target family, where the subfamily is rhodopsin-like receptor. […]
# [3] = target: rat Adrenergic Receptor, Beta (Adrb), Non-selective Binding, Adrb1 (gene 24925) (UniProt P18090); experiment: NVS_GPCR_rAdrb_NonSelective: NovaScreen (NVS) G Protein-Coupled Receptor Assay for rat Adrenergic Receptor, Beta (Adrb), Non-selective Binding (AID 2283298)
# Chain of rat Adrenergic Receptor, Beta (Adrb), Non-selective Binding, Adrb1 (gene 24925) (P18090 whole entry, looked up): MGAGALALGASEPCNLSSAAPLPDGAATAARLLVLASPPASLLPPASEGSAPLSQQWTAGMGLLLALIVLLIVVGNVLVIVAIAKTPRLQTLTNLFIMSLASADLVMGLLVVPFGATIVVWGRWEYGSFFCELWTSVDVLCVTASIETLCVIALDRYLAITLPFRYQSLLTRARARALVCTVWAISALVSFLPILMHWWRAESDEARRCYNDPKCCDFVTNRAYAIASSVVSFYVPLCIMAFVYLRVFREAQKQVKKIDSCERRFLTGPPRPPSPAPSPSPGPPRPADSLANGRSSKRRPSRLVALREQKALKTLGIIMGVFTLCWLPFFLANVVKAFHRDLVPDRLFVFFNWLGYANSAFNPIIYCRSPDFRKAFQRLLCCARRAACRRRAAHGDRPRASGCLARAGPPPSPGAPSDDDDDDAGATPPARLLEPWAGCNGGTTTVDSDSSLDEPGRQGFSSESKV
# Summary of the method: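 Rat cortical membranes incubated 1 h with beta-adrenergic radioligand and test chemical; bound ligand measured by filtration and scintillation counting. Screen at 25 uM duplicate, then concentration series with 50 uM maximum; loss of signal versus DMSO.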
smiles,measurement,setting,value
COC(=O)NC(=S)Nc1ccccc1NC(=S)NC(=O)OC,outcome,[1],inactive
Cn1c(-c2ccccc2)cc(-c2ccccc2)[n+]1C,AC50,[2],6.94 µM (active)
same,AC50,[3],9.62 µM (active)
CCNP(=S)(OC)O/C(C)=C/C(=O)OC(C)C (centres undefined),outcome,[3],inactive

# — PubChem BioAssay (EPA / NIEHS)
